# This is a sample that favours compounds with a hit; in the whole collection about 1.6% have one here.
# KCNQ2 inh = blocks the rat KCNQ2 potassium channel; O88943; CHO-K1 KCNQ2, FluxOR thallium flux, 20 min; active compounds read low; B-score at 10 µM; 1.1% of 310,000 active; AID 2156;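 active means fluorescence ratio B-score at most minus 3 library SDs, with starting brightness B-score within 2 library SDs, cut at about -5.5 in these data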
# KCNQ2 pot = KCNQ2 (rat) channel potentiation; B-score at 10 µM; AID 2239; CHO-K1 KCNQ2, FluxOR thallium flux fluorescence; active compounds read high; O88943; 0.54% of 310,000 active;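 active means fluorescence ratio B-score at least 3 SD of library B-scores, with initial fluorescence B-score within 3 of them, cut at about 5.3 in these data; same plate scores as AID 2156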;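 further: B-score of peak minus minimum over baseline fluorescence ratio after K+ and Tl+ stimulus; positive B-score means potentiation of KCNQ2 with more thallium influx and brighter signal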
# Kir21 confirm = confirmation of mouse Kir2.1 potassium channel inhibitors; shares compounds with KCNQ2 pot; Kir2.1-expressing cells, FluxOR thallium flux fluorescence; active compounds read low; Tl flux remaining, % of negative control (active compounds read low), % at 10 µM; 41% of 2,300 active; AID 2032;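 active means Primary-screen hit whose thallium flux fell at least 3 control SD below untreated wells in both duplicates, with normal baseline fluorescence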;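 further: 0% = blank wells without stimulus and 100% = stimulated no-compound controls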
# HEK293 Tl flux = parental HEK293 activity in Kir2.1 inhibitor counter-screen | 19% of 2,300 active | FluxOR signal as % of negative control (100 = no effect), % at 10 µM | shares compounds with KCNQ2 pot | parental HEK293 cells, FluxOR thallium flux fluorescence; 0% = unstimulated blank wells;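 active means dye signal at least 3 control SD above or below untreated wells in both duplicates, raw fluorescence within 3, either direction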;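 further: percent is based on the flux ratio of peak minus minimum fluorescence over baseline F0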
# CHO-K1 Tl ctr = alters thallium flux in parental CHO-K1 cells, KCNQ2 counter-screen; shares compounds with KCNQ2 pot; FluxOR thallium flux fluorescence; zero = vehicle mean+3SD, 100% = vehicle-minus-blank window; activity increase over 3SD of controls, % at 10 µM; 43% of 1,200 active;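 active means signal rise of at least 3 SD above the untreated control mean, in both duplicate wells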;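 further: counter screen of KCNQ2 potentiator hits so any rise reflects channel-independent effects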
# KCNQ1 pot spec = tests whether KCNQ2 potentiators also act on human KCNQ1. shares compounds with KCNQ2 pot. CHO KCNQ1 stable, FluxOR thallium flux fluorescence; beyond 3SD, as % of vehicle-control signal. activation over 3SD threshold, % at 10 µM. 28% of 1,200 active;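 active means fluorescence ratio rise of at least 3 SD of vehicle wells above their mean, in both replicate wells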;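 further: 0% = vehicle mean plus 3 SD and 100% = vehicle minus unstimulated blank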
# Target sequence (P51787 whole entry, looked up): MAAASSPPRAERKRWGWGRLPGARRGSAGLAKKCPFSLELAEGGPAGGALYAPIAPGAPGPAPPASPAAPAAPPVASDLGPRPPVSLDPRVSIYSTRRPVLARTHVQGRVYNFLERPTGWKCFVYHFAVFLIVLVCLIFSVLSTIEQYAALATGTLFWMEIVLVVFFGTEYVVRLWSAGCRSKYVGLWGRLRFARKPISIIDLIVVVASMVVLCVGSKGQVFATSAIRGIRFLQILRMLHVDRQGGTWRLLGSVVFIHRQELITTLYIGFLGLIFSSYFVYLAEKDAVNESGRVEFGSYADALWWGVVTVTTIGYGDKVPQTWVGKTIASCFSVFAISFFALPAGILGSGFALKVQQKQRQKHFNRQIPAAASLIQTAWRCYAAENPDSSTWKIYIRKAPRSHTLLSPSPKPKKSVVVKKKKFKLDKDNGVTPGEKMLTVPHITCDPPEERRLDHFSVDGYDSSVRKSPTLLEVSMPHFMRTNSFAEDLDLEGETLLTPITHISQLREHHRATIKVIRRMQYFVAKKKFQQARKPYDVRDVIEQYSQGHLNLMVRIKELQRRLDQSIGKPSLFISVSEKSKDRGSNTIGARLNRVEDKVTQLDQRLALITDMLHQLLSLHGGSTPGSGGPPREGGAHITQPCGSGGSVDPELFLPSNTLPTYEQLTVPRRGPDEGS
# KCNQ2 pot confirm = rat KCNQ2 channel potentiator confirmation; CHO-KCNQ2 cells, FluxOR thallium flux fluorescence; shares compounds with KCNQ2 pot; AID 2287; potentiation, less the hit threshold, % at 10 µM; 68% of 1,200 active;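 active means fluorescence ratio rising 3 SD or more over the vehicle control mean in both replicates, plus primary screen hit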;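 further: peak minus minimum thallium fluorescence divided by baseline after K/Tl stimulus; 0% = vehicle mean plus 3 SD and 100% = vehicle minus unstimulated blank difference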
# Kir2-1 sel = mouse Kir2.1 off-target activity of KCNQ2 potentiators | AID 2345 | shares compounds with KCNQ2 pot | HEK293 Kir2.1, FluxOR thallium flux fluorescence | 2% of 1,200 active | activity over 3SD threshold, % at 10 µM;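 active means fluorescence ratio rise of at least 3 SD above the vehicle-control mean, seen in both replicates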;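 further: 0% = vehicle mean plus 3 SD and 100% = vehicle minus no-stimulus blank window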
# KCNQ2 W236L MoA = KCNQ2 potentiators acting on retigabine-insensitive rat KCNQ2 W236L mutant | shares compounds with KCNQ2 pot | CHO KCNQ2-W236L, automated patch clamp current | current increase over 3SD of negative controls (%), active compounds read high, % at 25 µM | 10% of 940 active | AID 2558;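 active means current increase at least 3 SD of the untreated controls above them in both duplicate recordings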
# Starred values were filed as active, the others as inactive; i = inactive; . = no result shown.
SMILES,KCNQ2 inh,KCNQ2 pot,Kir21 confirm,HEK293 Tl flux,CHO-K1 Tl ctr,KCNQ1 pot spec,KCNQ2 pot confirm,Kir2-1 sel,others
CCOc1ccc(-n2nc3c(SCCN4CCCC4)nnc(C)c3c2C)cc1,i,.,.,.,.,.,.,.,
C=CCn1c(=S)[nH]c2scc(-c3ccc(C)o3)c2c1=O,i,16*,i,384%*,4.1*,-13,46*,-21,KCNQ2 W236L MoA=i
Nc1nc(SCC(=O)N2CCCC2)[nH]c(=O)c1NC(=O)c1cccs1,i,2.4,.,.,.,.,.,.,
Cc1ccc(C(=O)OCC(=O)c2c[nH]c3ccccc23)cc1,i,0.98,.,.,.,.,.,.,
Cc1ccc(S(=O)(=O)N2CCC3(CC2)OCCN3S(=O)(=O)c2c(C)cc(C)cc2C)cc1,i,.,.,.,.,.,.,.,
O=C(Cc1cccc(F)c1F)NC1CCCN(Cc2ccc(Cl)cc2)C1 (stereo not given),i,6.2*,i,218%*,116*,-15,16*,-50,KCNQ2 W236L MoA=i
Cc1ccc(-c2cccc(C(=O)NCc3ccccc3)n2)c2ccccc12,i,.,.,.,.,.,.,.,
CCOc1cccc(CNCc2cccnc2)c1OCc1ccccc1,i,1.3,45%*,i,.,.,.,.,
CCc1nnc(NC(=O)c2nc(S(=O)(=O)Cc3cccc(C)c3)ncc2Cl)s1,i,18*,.,.,5.0*,-1,64*,-57,KCNQ2 W236L MoA=19%*
CC(NC(=O)c1ccncc1)C(C)(C)C (stereo not given),i,16*,i,i,-15,-18,-18,-39,
CN1CCN(CC#CC(C)(O)C2CC3C=CC2C3)CC1 (stereo not given),i,5.4*,i,i,-3,-39,-10,-37,
CCC(=O)N(CCC(Cc1ccccc1)c1ccco1)Cc1ccco1 (stereo not given),i,.,54%*,i,.,.,.,.,
c1ccc(C(c2ccccc2)N2CCN(Cc3nnnn3C3CCCC3)CC2)cc1,i,.,.,.,.,.,.,.,
c1ccc(NCC2OCc3ccccc3CO2)cc1,i,1.9,.,.,.,.,.,.,
CC(=O)N1c2ccc(N=Cc3cc(Br)cc(Br)c3O)cc2CC1C (stereo not given),i,12*,i,i,-16,43*,14*,-33,KCNQ2 W236L MoA=i
C1CCC(C(CC2CCCCN2)C2CCCCC2)CC1 (stereo not given),i,.,28%*,72%*,.,.,.,.,
CC1=C(C(=O)OCCCCCl)C(c2cc3c(cc2Br)OCO3)NC(=O)N1 (stereo not given),i,0.34,.,.,.,.,.,.,
Cc1ccc2c(c1)c1c3n2CCN(C(=O)CCl)C3CCC1 (stereo not given),i,.,i,i,.,.,.,.,
CCOc1cc(/C=N/O)ccc1OS(=O)(=O)c1ccc(C)cc1,i,0.06,48%*,i,.,.,.,.,
Cc1ccc(NC(=S)NCCSc2ccc(Cl)cc2)cc1,i,3.2,.,.,.,.,.,.,
CCn1c(=O)n(CC)c2cc(N3CCCC3)c(NC(=O)c3cccc(C)c3)cc21,i,.,.,.,.,.,.,.,
O=C(O)CSc1nnc(-c2ccc(Cl)cc2Cl)n1-c1ccc(Br)cc1,i,.,.,.,.,.,.,.,
CC(C)Oc1ccc(C2CC(=O)N(c3cccc(/C=C/C(=O)O)c3)C2=O)cc1 (stereo not given),i,1.4,.,.,.,.,.,.,
CN(C)C(=O)c1cn(-c2ccccc2)nc1-c1cccs1,i,0.55,.,.,.,.,.,.,
O=C(NC1CC1)c1ccc(CSCc2ccccc2Cl)o1,i,1.1,.,.,.,.,.,.,
SMILES,KCNQ2 inh,KCNQ2 pot,Kir21 confirm,HEK293 Tl flux,CHO-K1 Tl ctr,KCNQ1 pot spec,KCNQ2 pot confirm,Kir2-1 sel,others
CC(C(=O)N1c2ccc(F)cc2CCC1C)N1C(=O)c2ccccc2C1=O (stereo not given),i,7.6*,i,123%*,103*,-9,-12,-32,
Cc1onc(-c2ccccc2)c1C(=O)OCC(=O)NC(=O)c1ccccc1,i,.,.,.,.,.,.,.,
Cc1nnc(SCC(=O)Nc2ccccc2)c2ccccc12,i,.,.,.,.,.,.,.,
CCOc1ccccc1NC(=O)CNS(=O)(=O)c1ccc2nc(C)sc2c1,i,0.5,.,.,.,.,.,.,
O=C(Nc1ccccc1F)N1CCC(NC(=O)C23CC4CC(CC(C4)C2)C3)CC1,i,.,.,.,.,.,.,.,
O=[N+]([O-])c1ccc(Sc2nccn2Cc2ccccc2)c([N+](=O)[O-])c1,i,.,52%*,i,.,.,.,.,
COc1ccc(/C(O)=C2\C(=O)C(=O)N(c3cc(C)on3)C2c2cccc(OC)c2OC)cc1C (stereo not given),i,0.65,.,.,.,.,.,.,
CC1=NN(C(=O)c2ccccc2Cl)C(O)(c2cccnc2)C1 (stereo not given),i,3.7,.,.,.,.,.,.,
CCC(Sc1nc(N)c(NC(=O)c2ccc(OC)cc2)c(=O)[nH]1)C(=O)O (stereo not given),i,.,.,.,.,.,.,.,
CCOC(=O)C1CCN(Cc2cccc(OCc3ccccc3)c2)CC1,i,.,20%*,i,.,.,.,.,
CC(=O)c1cc(CCC(=O)NC2CCCCCC2)oc1C,i,0.01,.,.,.,.,.,.,
C=CCN(C(=O)CNC(=O)c1ccco1)C(C(=O)NC1CCCC1)c1ccc(OC)cc1 (stereo not given),i,0.41,.,.,.,.,.,.,
CCCCc1ccc(NC(=O)CC(C)=O)cc1,i,1,.,.,.,.,.,.,
Clc1ccc(CO/N=C/c2c(-c3ccccc3)nc3n2CCS3)c(Cl)c1,i,.,.,.,.,.,.,.,
CCOC(=O)c1c(S(=O)(=O)NCc2ccc(C)o2)c(C)n(C)c1C,i,.,.,.,.,.,.,.,
CSc1ccc(CCNC(=O)c2cc(C)nn2-c2ccccc2)cc1,i,.,.,.,.,.,.,.,
CCCN(CCC)Cc1c(C(=O)N/N=C/CCc2ccccc2)nnn1-c1nonc1N,i,.,.,.,.,.,.,.,
CCCCC1CCC(C(=O)N(CC(C)C)c2c(N)n(Cc3ccccc3)c(=O)[nH]c2=O)CC1 (stereo not given),i,.,.,.,.,.,.,.,
C/C(=N\NC(=O)c1cc(-c2ccc(C)s2)[nH]n1)c1ccncc1,i,0.66,.,.,.,.,.,.,
O=C(NC(=S)N1CCN(c2nc(-c3ccccc3)cs2)CC1)c1cncc(Br)c1,i,17*,i,247%*,-11,-14,18*,-26,KCNQ2 W236L MoA=i
O=C(CSc1nc2ccccc2o1)Nc1ccccc1N1CCOCC1,i,0.43,56%*,i,.,.,.,.,
COCCNC(=O)C1CCCN(S(=O)(=O)c2ccc3c(c2)CC(C)N3C(=O)C2CC2)C1 (stereo not given),i,.,.,.,.,.,.,.,
